Laboratory results reported in PubChem BioAssay (NCI).
The panel holds about 79,000 compounds, 15% with a hit somewhere; the sample as a whole holds those more often. Values without a mark were called inactive. The source made the active and inactive calls. Rule as the data show it: active = growth inhibition above about 70%; inactive = the rest.

Experiments:
[1] = NCI Yeast Anticancer Drug Screen. Data for the rad50 strain (AID 155);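 also: 0% = growth of vehicle-only cultures of the same strain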; settings: S. cerevisiae rad50 strain growth inhibition, stronger effect = higher value
Procedure, shortened: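 Relative growth inhibition (compound vs vehicle) was measured in yeast with a defined repair-gene alteration.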

[2] = NCI Yeast Anticancer Drug Screen. Data for the mec2-1 strain (AID 157); settings: S. cerevisiae mec2-1 strain, stronger effect = higher value
Procedure, shortened: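 Strain: mec2-1 (DNA repair/cell cycle alteration). Compound exposure, then growth measured; inhibition expressed relative to vehicle.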

[3] = NCI Yeast Anticancer Drug Screen. Data for the sgs1 mgt1 strain (AID 161);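 also: 0% = growth of cultures given vehicle only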; settings: S. cerevisiae sgs1 mgt1 strain, stronger effect = higher value
Procedure, shortened: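 Inhibition of yeast growth, normalised to vehicle-treated controls, is reported for a strain bearing genetic alterations in DNA damage repair.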

[4] = NCI Yeast Anticancer Drug Screen. Data for the cln2 rad14 strain (AID 165);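 also: 0% = growth equal to vehicle treated cultures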; settings: S. cerevisiae cln2 rad14 strain, stronger effect = higher value
Procedure, shortened: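 Compounds are applied to the cln2 rad14 yeast strain, and growth is then compared with that of vehicle-treated cultures to give inhibition.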

[5] = NCI Yeast Anticancer Drug Screen. Data for the bub3 strain (AID 167); settings: S. cerevisiae bub3 mutant strain, stronger effect = higher value
Procedure, shortened: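 Screening used yeast with an engineered genetic alteration affecting cell cycle control. Compound-exposed cultures were compared with vehicle cultures, and reduced growth was taken as inhibition.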

[6] = NCI Yeast Anticancer Drug Screen. Data for the mlh1 rad18 strain (AID 175); settings: S. cerevisiae mlh1 rad18 strain growth inhibition, stronger effect = higher value
Procedure, shortened: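 Read-out is yeast growth inhibition, calculated against vehicle-only controls. The compound was applied to a strain engineered with DNA damage repair alterations.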

[7] = at 5.0 µM (retest, dose inferred, filed as 0.5)
[8] = at 50.0 µM (retest, dose inferred, filed as 5.0)

Row | SMILES | growth inhibition [1, 7] | growth inhibition [1, 8] | growth inhibition ([1]; at 50.0 µM) | growth inhibition [2, 7] | growth inhibition [2, 8] | growth inhibition ([2]; at 50.0 µM) | growth inhibition [3, 7] | growth inhibition [3, 8] | growth inhibition ([3]; at 50.0 µM) | growth inhibition [4, 7] [%] | growth inhibition [4, 8] | growth inhibition ([4]; at 50.0 µM) | growth inhibition [5, 7] | growth inhibition [5, 8] | growth inhibition ([5]; at 50.0 µM) | growth inhibition [6, 7] | growth inhibition [6, 8] | growth inhibition ([6]; at 50.0 µM)
1 | COc1ccc(C(C)c2cc3c(cc2O)OCO3)cc1 (centres undefined) | 7% | 99% (active) | 98.5% (active) | -8% | 48% | 98.7% (active) | -3% | 56% | 98.8% (active) | -23 | 58% | 97.1% (active) | -22% | 76% (active) | 98.5% (active) | 7% | 97% (active) | 98% (active)
2 | COc1ccccc1N=Nc1c(N)nc(N)[nH]c1=O | 4% | 14% | 6.4% | -10% | 16% | 1.05% | -17% | 14% | -2.05% | 0 | -7% | 11.6% | -2% | -2% | 52.5% | 15% | 20% | 9.8%
3 | C=C(C#N)C(=O)OCC(CC)CC.C=C(C#N)C(=O)OCC(CC)CC.CS(C)=O.CS(C)=O.Nc1c(N=Nc2ccc(-c3ccc(N=Nc4cc(S(=O)(=O)[O-])c5ccccc5c4N)cc3)cc2)cc(S(=O)(=O)[O-])c2ccccc12.[Pt+2] | -13% | 98% (active) | 96.8% (active) | 6% | 98% (active) | 96.9% (active) | 1% | 97% (active) | 96.5% (active) | -1 | 98% (active) | 95.8% (active) | 3% | 98% (active) | 92.9% (active) | -6% | 97% (active) | 96.5% (active)
4 | CSCCC(NC(=O)C(CCSC)NS(=O)(=O)Cc1ccccc1)C(=O)O (centres undefined) | -6% | -4% | 98.9% (active) | -4% | -3% | 99.6% (active) | -6% | -6% | 48.5% | -2 | -12% | 98.7% (active) | -4% | -3% | 99.2% (active) | -4% | -5% | 99.2% (active)
5 | C(/C=C/CC=Nc1ccccc1)=Nc1ccccc1 | 3% | 4% | 4.4% | 2% | 3% | 30.6% | 0% | 6% | 12.1% | -4 | -4% | 42.2% | -4% | -3% | -7.75% | 7% | 3% | -29.7%
6 | COc1ncc(Br)cc1C(=O)NCCc1ccc(S(=O)(=O)NC(=O)NC2CCCCC2)cc1 | 4% | 96% (active) | 92.8% (active) | 5% | 94% (active) | 95.5% (active) | -1% | 94% (active) | 95.3% (active) | 5 | 96% (active) | 96.2% (active) | 18% | 97% (active) | 94.2% (active) | 11% | 94% (active) | 94.9% (active)
7 | COC(=O)c1c2c(cc3c1CC1(Cc4cc5c(c(C)c4C1)CCC5)C3)CCC2 (centres undefined) | 15% | 12% | -32.5% | 6% | 5% | -46.4% | 9% | 12% | -31.9% | -4 | 13% | -11.1% | 14% | 10% | -13.1% | 12% | 11% | -22.9%
8 | CCCCCCCCCCCCSC1=C(N)C(=O)c2ccccc2C1=O | 3% | 2% | 8.35% | 0% | 3% | 11.1% | 8% | -5% | -9.05% | -3 | 0% | 32.3% | -1% | -1% | 11.3% | 0% | 5% | 53%
9 | CCOSc1ccccc1 | 3% | 50% | 34.3% | 5% | 63% | 32.7% | 3% | 74% (active) | 16.2% | 2 | 22% | 16.1% | 0% | 74% (active) | 20.6% | 21% | 93% (active) | 56.7%
10 | O=C(Nc1ccc(Cl)cc1)NS(=O)(=O)c1ccc2c(c1)CCC2 | -18% | 35% | 59.2% | -40% | 16% | 39.4% | -30% | 57% | 69.8% | -23 | 38% | 59% | -14% | 62% | 30.4% | -47% | 27% | 45.6%
11 | O=C(NCc1ccccc1)C1C(=O)N(Cc2ccccc2)C(=O)/C1=N/O (centres undefined) | -16% | -1% | -17.1% | 2% | 1% | 16.8% | -14% | -22% | 35.2% | -4 | -1% | -22.5% | 2% | -1% | 31.6% | -2% | -3% | 12.8%
12 | Fc1cccc(C2SCc3nc4ccccc4n32)c1F (centres undefined) | -4% | 2% | 63.3% | -5% | 23% | 54.8% | -3% | 28% | 76.2% (active) | -12 | -7% | 40.2% | -5% | 14% | 73.3% (active) | -8% | 7% | 92% (active)
13 | CC(=O)/C(=C/n1c(=S)[nH]c2ccc([N+](=O)[O-])cc21)C(=O)Nc1ccc(Cl)cc1 | 1% | -1% | 10.9% | -9% | 2% | 6.75% | 0% | -5% | 16.7% | -21 | -17% | 46.4% | -4% | -2% | 15.6% | 1% | -2% | 22.3%
14 | CC1=C(C)CC(C#N)(C#N)C(C#N)(C#N)C1 | -12% | 80% (active) | 83.9% (active) | 10% | 92% (active) | 79.6% (active) | -13% | 80% (active) | 82.2% (active) | -18 | 86% (active) | 38.1% | 30% | 97% (active) | 58.7% | 6% | 97% (active) | 75.3% (active)
15 | CC(=O)N(c1ccccc1)C(C)C | 6% | 14% | -5.75% | 6% | 0% | -10.2% | 1% | 1% | -9.75% | -1 | -5% | 44.4% | 10% | 79% (active) | -1.65% | 14% | 10% | 9.8%
16 | Nc1ccc2c(c1)CN1C(=O)c3ccccc3C1=N2 | 24% | 54% | 67.3% | 8% | 22% | 34.6% | -3% | 12% | 5.55% | 23 | 18% | 36.6% | 3% | 19% | 22.4% | 11% | 19% | 46%
17 | CSc1c(S(C)=O)c2ccccc2n1C (centres undefined) | 20% | 17% | -20.6% | 22% | 27% | -13.2% | 12% | 11% | -22.2% | 25 | 17% | -6.4% | 3% | 8% | -39.5% | 27% | 20% | -26.4%
18 | CCN(CC)CCCC(C)Nc1cc(O)c2c(c1O)C(=O)c1ccccc1C2=O (centres undefined) | 96% (active) | 98% (active) | 98.8% (active) | 95% (active) | 99% (active) | 98.5% (active) | 98% (active) | 99% (active) | 98.8% (active) | 53 | 98% (active) | 97.2% (active) | 95% (active) | 98% (active) | 97.8% (active) | 94% (active) | 98% (active) | 98.8% (active)
